Screening data as filed in PubChem BioAssay.
Hits are enriched below; roughly 3.1% of the tested compounds scored in any of these assays.
Tau fibril FP – inhibitors of human tau fibril formation; P10636; K18 P301L tau heparin fibrillization, Alexa594 FP, 6 h; Potency, µM (series often up to 57.7 µM), hits mostly inhibitors; actives 0.39% (n = 280,000); note: nearly all actives have a fitted effect of over 55% in size
Target sequence (P10636 561-689 P618L limits assumed): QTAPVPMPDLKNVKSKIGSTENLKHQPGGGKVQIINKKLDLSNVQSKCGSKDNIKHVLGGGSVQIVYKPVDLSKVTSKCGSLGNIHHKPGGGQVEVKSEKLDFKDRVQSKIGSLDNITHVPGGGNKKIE
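Human K18 P301L fragment (15 uM unlabeled plus 0.24 uM Alexa 594-labeled) in 100 mM sodium acetate pH 7 with compound, aggregation induced by 20 uM heparin for 6 hr at 37 C. ThT (30 uM) added for 1 hr, then Alexa 594 FP read.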
Tau ThT inhib – blocks human tau fibril formation measured by thioflavin T; Potency, µM (titrated, usually from 57.4 µM), usual class: inhibitors; recombinant tau K18 P301L, heparin-induced fibrillization, ThT fluorescence; actives 2.1% (n = 270,000); P10636; note: nearly all actives have a fitted effect of over 55% in size
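K18 P301L tau (15 uM + 0.24 uM Alexa 594-tagged), heparin 20 uM, NaOAc pH 7, 6 h 37 C; ThT 30 uM, 1 h RT, ex 450/em 510 nm.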
TexasRed fluor – alters Texas Red total fluorescence, flagging assay interference; TRb/SRC2 Texas Red total fluorescence interference; Potency, µM (titrated, usually from 106 µM); actives 0.29% (n = 280,000); AID 1479; active = well fitted curve in either direction with a large enough effect; inconclusive = small, poorly fitted or top-dose-only effect
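Human TRb ligand-binding domain at 0.6 uM with 20 nM Texas Red SRC2 peptide in Tris buffer containing 1 uM T3 and 5% DMSO, incubated with compound 5 h at ambient temperature. Total fluorescence (555/632 nm) calculated as parallel + 2 × perpendicular.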
Tau fluor counter – counter-screen for tau fibril formation inhibitors; actives 0.93% (n = 280,000); tau K18 P301L Alexa594 fluorescence, heparin fibrillization; Potency, µM (doses to about 57.7 µM); note: nearly all actives have a fitted effect of over 55% in size
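Human tau K18 P301L (15 uM unlabeled, 0.24 uM Alexa 594-labeled) in 100 mM sodium acetate pH 7 with 20 uM heparin, 6 hr at 37 C. ThT 30 uM added, 1 hr ambient; Alexa 594 FP and total fluorescence read at 555/632 nm.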
TRb SRC2 PPI – disrupts binding of human TR beta to SRC2; TRbeta-SRC2 peptide binding, fluorescence polarization; receptor liganded with 1 µM T3; Potency, µM (highest dose often 106 µM), actives largely listed as inhibitors; actives 0.065% (n = 280,000); AID 1469; note: nearly all actives have a fitted effect of over 50% in size
Target sequence (P10828 whole entry, looked up): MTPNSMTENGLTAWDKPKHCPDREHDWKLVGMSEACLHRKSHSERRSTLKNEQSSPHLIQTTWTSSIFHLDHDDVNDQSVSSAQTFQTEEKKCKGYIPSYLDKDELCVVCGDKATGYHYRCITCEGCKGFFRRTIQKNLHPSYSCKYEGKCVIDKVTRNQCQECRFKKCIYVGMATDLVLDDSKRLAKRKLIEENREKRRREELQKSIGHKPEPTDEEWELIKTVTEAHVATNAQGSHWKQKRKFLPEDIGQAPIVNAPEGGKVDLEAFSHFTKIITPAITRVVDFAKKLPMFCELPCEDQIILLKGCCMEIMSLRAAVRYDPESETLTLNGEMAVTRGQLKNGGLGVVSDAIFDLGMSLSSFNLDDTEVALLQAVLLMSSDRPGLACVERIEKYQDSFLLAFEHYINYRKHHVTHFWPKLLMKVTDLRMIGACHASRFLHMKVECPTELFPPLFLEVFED
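Fluorescence polarization of 20 nM Texas Red SRC2 peptide (20-aa NR interaction domain) bound to 0.6 uM human TRb ligand-binding domain, with 1 uM T3, after 5 hr at ambient temperature; inhibition seen as decreased polarization.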
A number is an active result; . = inactive; ? = inconclusive; / = no result given; [ ] = dose if it differs, or a comment. Unless noted, calls come from the whole dose curve; as a rule, active = well fitted curve in the direction sought with a large enough effect; inconclusive = small, poorly fitted or top-dose-only effect, or another doubt; inactive = no such curve, though single readings can be large; an effect the other way counts as inactive or inconclusive.

SMILES | Tau fibril FP | Tau ThT inhib | TexasRed fluor | Tau fluor counter | TRb SRC2 PPI
COc1cccc(/C=C/C(=O)c2cccc([N+](=O)[O-])c2)c1 | ? | ? | . | ? | .
CCOC(=O)c1ccc(NC(=O)CCCn2c(=O)c3cccn3c3ccccc32)cc1 | . | ? | . | . | .
CCCOc1ccc(N2C(=O)CC(N(CCc3ccc(OC)c(OC)c3)C(=S)Nc3ccccc3)C2=O)cc1 (configuration not stated) | . | . | 0.5µM[quencher] | . | ?
CCCCC(=O)N/N=C/c1ccc(-c2ccc([N+](=O)[O-])cc2)o1 | . | 4.5µM | . | ? | .
O=C(O)Cc1sc(N/N=C\c2ccccc2)nc1-c1ccccc1 | ? | 10µM | . | ? | .
C[Si](C)(Cl)[Si](C)(C)Cl | / | / | . | / | .
Cc1cc2cc(CNC(=O)c3ccc(S(=O)(=O)N4CCOCC4)cc3)ccc2n1C | ? | ? | 45µM[fluorescent] | . | 40µM
O=C(NCCN1CCN(c2ccccc2)CC1)C1CCN(S(=O)(=O)c2cccc3nsnc23)CC1 | . | . | . | . | .
CCCNC(=O)CSc1nc2[nH]ncc2c(=O)[nH]1 | . | . | . | . | .
Cc1cc(N/N=C/c2ccc(F)cc2)nc(NCc2ccccc2)n1 | . | . | . | ? | .
CC(=O)c1ccc(OC(=O)CCc2nc3ccccc3s2)cc1 | ? | 16µM | . | . | .
CCN(CC)CCNC(=O)c1[nH]c2ccc(OCc3ccccc3)cc2c1C | . | . | . | 20µM[quencher] | .
COc1ccccc1-c1cc(C(=O)Nc2sc3c(c2C#N)CCCC3)no1 | ? | 35µM | . | . | .
O=C(Nc1nc2ccc(Cl)cc2s1)c1ccc(N2CCCCC2)c([N+](=O)[O-])c1 | . | 1.3µM | . | . | ?
Cc1ccccc1N=C/C=C1\N(C)c2ccccc2C1(C)C | . | ? | 45µM[fluorescent] | . | ?
Cc1ccccc1-c1ccnc2c(-c3ccc(F)cc3)c(C)nn12 | . | ? | 11µM[quencher] | ? | .
Cc1ccc(C)c(CSc2cn(CCNC(=O)c3ccccc3F)c3ccccc23)c1 | . | ? | . | ? | .
COc1ccc(NS(=O)(=O)c2cccc(C(=O)N/N=C/c3cn(-c4ccccc4)nc3-c3ccccc3)c2)cc1 | ? | . | . | . | .
COc1ccc2oc(=O)c(-c3nnc(-c4ccc(C)cc4)o3)cc2c1 | . | . | 20µM[quencher] | . | .
O=C(Nc1ccc(C2SCCS2)cc1)c1ccccc1 | . | / | . | . | .
O=C(COc1ccccc1[N+](=O)[O-])NCCC1=CCCCC1 | . | . | . | . | .
CCOC(=O)C1=c2s/c(=C\c3ccncc3)c(=O)n2C(N)=C(C(=O)OC)C1c1ccncc1 (configuration not stated) | . | ? | . | . | .
Cc1cc(C)cc(N=Cc2ccc([N+](=O)[O-])s2)c1 | . | ? | . | . | .
Cc1ccc(NC(=S)N/N=C/c2ccc([N+](=O)[O-])s2)cc1 | ? | 5.01µM | . | 15.8µM[quencher] | .
CCn1c(SCC(=O)N/N=C/c2ccccc2OCC(=O)O)nnc1-c1ccc(C)cc1 | . | . | . | . | .
SMILES | Tau fibril FP | Tau ThT inhib | TexasRed fluor | Tau fluor counter | TRb SRC2 PPI
NC(=O)[C@H]1CCCN1C(=O)[C@H](Cc1cnc[nH]1)NC(=O)[C@@H]1CCC(=O)N1 | / | / | ? | / | .
CCC(=O)Nc1nc(-c2ccc3c(c2)OCCO3)cs1 | . | ? | . | . | .
O=C(O)c1ccc(N/N=C/c2cc3c(cc2[N+](=O)[O-])OCO3)cc1 | . | 14µM | . | . | .
CCOc1ccc(NC(=O)N2CCC(CN3CCC(C)CC3)CC2)cc1 | . | . | 100µM[quencher] | . | .
N#Cc1cc2c(nc1SCc1nc3ccccc3[nH]1)CCC2 | . | 6.3µM | . | ? | .
COc1ccc(CNC(=O)Nc2ccc([N+](=O)[O-])cc2)cc1 | / | / | . | / | .
Cc1cc2cc(CNC(=O)Nc3cccc(Cl)c3)ccc2n1C | ? | ? | 45µM[fluorescent] | ? | 45µM
Nc1ccc(Oc2ccc3nc(-c4ccccc4)c(-c4ccccc4)nc3c2)cc1 | . | . | . | 14.1µM[quencher] | .
O=C(Cn1c2ncccc2c(=O)n1-c1ccccc1)NCc1ccccc1Cl | ? | . | . | . | .
Cc1ccc(NS(=O)(=O)c2ccc3[nH]c4c(c3c2)CCCCC4)cc1 | . | . | . | 7.9µM[quencher] | .
Nc1c(-c2n[nH]c(=S)n2-c2ccc(Cl)cc2Cl)cnn1-c1ccccc1 | . | / | . | . | .
CCCCOC(=O)/C(C#N)=C/c1ccc(-c2ccc(Br)cc2)o1 | . | . | . | . | .
Cc1ccc(-n2nnnc2C(Cl)(Cl)c2nnnn2-c2ccc(C)cc2)cc1 | 15.8µM | 8.91µM | . | . | .
Cc1nc(NC(=O)/C=C/c2ccccc2)n[nH]1 | ? | 16µM | . | . | .
c1ccc(Nc2nc(-c3ccncc3)cs2)cc1 | . | . | . | . | .
CCN(CC)c1ccc(/C=N/NC(=O)c2cccc(S(=O)(=O)Nc3ccccc3OC)c2)c(O)c1 | ? | . | . | 7.9µM[quencher] | .
COc1ccc2[nH]c3c(C)c4ccncc4c(C)c3c2c1 | . | 3.55µM | . | ? | .
Cc1ccc(CSc2ncc(Cl)c(C(=O)Oc3ccccc3F)n2)cc1 | . | 15.8µM | . | . | .
NS(=O)(=O)c1cccc(NC(=O)COc2ncnc3c2cnn3-c2ccccc2)c1 | . | . | . | . | .
CC(=O)Nc1cc(NC(C)=O)c(N=Nc2ccccc2)cc1C | . | / | . | ? | .
Cc1ccc(Cl)cc1N1CCN(C(=O)c2cnc(N3CCOCC3)c3ccccc23)CC1 | . | . | 70.8µM[quencher] | . | .
CN=c1scc(C)n1/N=C/c1ccc2c(c1)OCO2 | . | 11µM | . | ? | .
c1ccc2c(c1)SCc1c-2[nH]c2ccccc12 | / | / | . | / | .
CC[C@H]1C(c2cccc(C)c2)=NN(c2ccccc2)[C@@H]1CO | ? | ? | . | 32µM[quencher] | .
O=C(NCc1ccccc1Cl)c1cnc(N2CCOCC2)c2ccccc12 | . | . | . | . | .
O=C(NCc1ccccc1)c1ccc(Cn2c(=O)c3cccn3c3cccnc32)cc1 | . | . | . | . | .
COc1ccc(-c2nc(N)nc(C)c2Oc2ccccc2Br)c(O)c1 | . | . | . | 17.8µM[quencher] | .
COC(=O)C1=C(C(=O)OC)C(c2ccc(OC)c(OC)c2)c2sc(=O)[nH]c2S1 (configuration not stated) | . | ? | . | . | .
CCCCCC(=O)Nc1nc(C)c(-c2csc(Nc3ccccc3OCC)n2)s1 | . | ? | . | ? | .
CCOC(=O)c1c(NC(=O)CSc2c[nH]c3ccccc23)sc2c1CCCC2 | . | . | . | . | .
